Source: PubChem
Only some compounds are listed: those with a hit (about 20% of all), similar ones and a draw of the others.
Shiga toxin inh: blocks Shiga toxin action in Vero cells; AID 2315; actives 9.2% (n = 290,000); Vero cells, Shiga toxin protein synthesis inhibition reporter; inhibition, % at 38.7 µM; in the data active = inhibition mostly above about 28%, no sharp cut-off; inactive = mostly below about 43%; note: 0% is about no effect
Pf growth 48h: P. falciparum growth inhibition at 48 hours (one generation); Potency, µM (titrated, usually from 28.7 µM), inactives show at the highest dose activity change, negative = inhibition, usual class: inhibitors; P. falciparum luciferase growth in erythrocytes, 48 h; actives 5.9% (n = 310,000); note: potency is the fitted concentration of half-maximal effect; % is set by controls: 0 for no effect and ±100 for the full control effect
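Luciferase-expressing parasites in RBCs, 2% Hct / 0.1% parasitemia final; RPMI 1640 + 0.5% Albumax; 37 C, 5% CO2, one generation; luminescence read-out, lower signal = inhibition.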
CHX counter: counter-screen hit for Shiga toxin inhibitors, cycloheximide | cell reporter, cycloheximide protein synthesis inhibition counterscreen | max response, % | actives 12% (n = 300,000); in the data active = max response mostly above about 13%, no sharp cut-off; inactive = mostly below about 14%; note: read at 38.3 µM for the half of the compounds with a filed dose; 0% is about no effect
Pf growth 96h: P. falciparum growth inhibition at 96 hour, primary screen for plastid delayed-death inhibitors. AID 504834. P. falciparum luciferase reporter growth, 96 h. actives 6.9% (n = 320,000). Potency, µM (doses to about 28.7 µM), inactives show at the highest dose activity change, negative = inhibition, most hits filed as inhibitors; note: potency is the fitted concentration of half-maximal effect; % is set by controls: 0 for no effect and ±100 for the full control effect
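Compounds incubated with erythrocytes infected by luciferase-expressing P. falciparum (2% hematocrit, 0.05% parasitemia final) for 96 hours, 37 C in 5% CO2. Growth inhibition scored as decreased luciferase luminescence.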
HCMV inh: blocks human cytomegalovirus replication. AID 1259415. actives 4.5% (n = 410,000). HFF cells, HCMV-luciferase reporter, 72 h; active compounds read low. activity change, negative = inhibition, % at 57.5 µM; in the data active = activity change below about -60%; inconclusive = no clear call, values can overlap the other calls; inactive = above about -39%; note: % is set by controls: 0 for no effect and ±100 for the full control effect
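Cell-based, HFFs, 1000 cells/well, 16 h 37C; cpds in DMSO + HCMV-luc, MOI 1 PFU/cell; 72 h 37C; OneGlo luminescence after 5 min RT; norm. to buffer vs Salinomycin 10uM.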
Numbers without * were called inactive; u = inconclusive; x = no result given; [ ] = remark or other dose. Unless noted, calls come from the whole dose curve; as a rule, active = well fitted inhibition curve with a large enough effect; inconclusive = small, poorly fitted or top-dose-only effect, or another doubt; inactive = no such curve, though single readings can be large or run the other way.

SMILES | Shiga toxin inh | Pf growth 48h | CHX counter | Pf growth 96h | HCMV inh
COc1cccc(/C=N/NC(=O)c2cccs2)c1 | 127.0* | 65.3% | 47.0* | 233.6% | 19.4
CC(=O)Nc1cc(C(=O)OCC(=O)c2ccc(C)cc2)ccc1C | 127.6* | 158.8% | 85.8* | 12.3% | 70.3
Oc1c(Br)cc(Br)cc1CNn1cnnc1 | -9.7 | -11.0% | -5.5 | u | 5.2
COc1cccc(/C=N/Nc2snc(SC)c2C#N)c1O | 69.4* | 147.8% | 72.3* | -0.3% | -98.2*
CC(=O)Nc1cc(C(=O)OCC(=O)c2ccc(Cl)cc2Cl)ccc1C | 3.0 | 13.1% | 1.3 | 28.2% | -0.5
COc1cccc(-c2cc(C(F)(F)F)n3nc(-c4ccc(C)cc4)cc3n2)c1 | x | x | x | x | 1.2
O=S(=O)(Cc1cc(-c2ccc(Cl)cc2)no1)c1ccccc1 | 44.2* | 115.1% | 38.0* | 85.6% | 60.6
CCn1nc(-c2ccccc2)c(-c2ccccc2)c(C(=O)Nc2ccc(NC(C)=O)cc2)c1=O | x | x | x | x | -3.0
O=S(=O)(NCCc1cn2ccccc2n1)c1cccs1 | 15.0 | 16.9% | 19.6* | 30.8% | 38.3
Fc1cccc(-c2cc3nc4c(c(N5CCOCC5)n3n2)CCCC4)c1 | 48.4* | 8.28µM* | 51.9* | u | 66.3
COc1ccc(/C=N/NC(=O)c2sccc2OCc2ccc(F)cc2)cc1OC | 7.0 | u | -3.0 | 11.7µM* | -35.7
O=C(NCc1ccc(F)c(F)c1)c1cnc(N2CCN(Cc3ccccc3)C2=O)s1 | x | x | x | x | -32.1
Clc1ccc(OCCOCCN2CCCCC2)c(Br)c1 | 20.7 | u | 6.0 | u | 40.5
CC(=O)c1cccc(NC(=O)N2CCCC(C(=O)c3cc(F)ccc3F)C2)c1 (centres undefined) | 5.2 | 1.2% | -0.8 | 16.3% | u
N#Cc1ccc(C23CC4(C2)[C@H](CN(Cc2ccc(C(F)(F)F)cc2)[C@@H]4c2ccccc2)C3c2ccccc2)cc1 (some centres undefined) | -6.1 | u | -2.0 | u | u
CC(c1ccc(Cl)cc1)N(CCN(C)C)c1ccccn1 (centres undefined) | x | x | x | x | -19.0
CC(C)(C)n1c(O)c2n(c1=O)Cc1ccccc1N=C2c1ccccc1 | x | x | x | x | 5.9
COC(=O)c1ccc2c(c1)C(=O)/C(=C/c1ccc(O)cc1)O2 | 64.6* | 59.9% | 20.4 | 19.9% | 69.4
C=CCOC(=O)C1=C(C)NC(SCC(=O)Nc2ccc(C)c(Cl)c2)=C(C#N)C1c1ccco1 (centres undefined) | 17.7 | 4.15µM* | -3.8 | u | u
CCCCCC(=O)NC(=S)Nc1ccc2oc(=O)ccc2c1 | 40.2 | -12.5% | 6.6 | 13.1µM* | -30.0
CCOC(=O)CSCC(=O)N1CCC(Cc2ccccc2)CC1 | -7.8 | 0.4% | -5.7 | 22.5% | -19.0
O=c1cc(-c2ccccc2)[nH]n2cnnc12 | 13.9 | 0.1%[0.00184 µM] | 4.9 | 25.6% | 20.0
CCOc1ccc(-c2noc(CCCC(=O)NC3CCCC3)n2)cc1OC | 23.1 | u | 3.1 | -7.6% | 37.8
O=C1/C(=C/c2ccc(Br)cc2)Oc2cc(O)ccc21 | 60.8* | 40.0% | 28.6* | 12.8% | 0.0
Brc1csc2ncccc12 | -5.9 | -8.5% | -1.3 | 10.3% | 67.1
SMILES | Shiga toxin inh | Pf growth 48h | CHX counter | Pf growth 96h | HCMV inh
Cc1ccc(C)c(SCC(=O)Nc2cccc(S(=O)(=O)NC3=NCCCCC3)c2)c1 | 13.1 | 9.6% | -3.6 | -25.7% | -29.6
COc1cc(-c2noc(CN3CCN(c4ccccc4)CC3)n2)cc(OC)c1OC | x | x | x | x | 3.1
CCc1ccccc1S(=O)(=O)Cc1ccc(C(=O)N2CCN(c3ccccn3)CC2)o1 | 2.6 | x | -1.9 | 9.28µM* | 11.5
Cn1c(C(=O)OCC(=O)NCc2ccco2)cc2sccc21 | 27.1 | 28.3% | 10.1 | u | 7.2
CCCCNC(=O)C1(C)CCN1C(=O)c1ccncc1 (centres undefined) | x | x | x | x | -38.6
CCc1ccc(CCN2C(=O)c3ccccc3C2=O)nc1 | 31.7 | 49.3% | 24.7* | 0.0% | -0.2
CCn1c(-c2cc(C3CC3)nc3ccccc23)n[nH]c1=S | -1.6 | u | -3.1 | u | -37.0
CCn1c(-c2cc(-c3cc(C)ccc3C)nc3ccccc23)n[nH]c1=S | 4.0 | u | -1.2 | 2.62µM* | -2.4
CCc1ccccc1NC(=O)C(=O)NCCc1sc(-c2cccc(F)c2)nc1C | x | x | x | x | 2.6
CCOc1ccccc1CNC(=O)CN1C(=O)c2cccnc2Oc2ccc(Cl)cc21 | x | x | x | x | 0.0
COc1ccccc1C(CC(=O)O)NS(=O)(=O)c1ccc2c(c1)N(C(C)=O)CC(C)O2 (centres undefined) | -3.4 | 2.9% | 0.7 | u | -18.7
O=C(Cn1cnc2onc(-c3ccc(F)cc3)c2c1=O)Nc1cccc(C(F)(F)F)c1 | x | x | x | x | -16.5
Cc1nnc(NC(=O)c2csc3c2CCC(C)C3)s1 (centres undefined) | 5.8 | u | 8.6 | 26.0% | 13.4
O=C(NCc1cccs1)c1ccccc1F | 12.3 | 9.2% | 12.1* | 7.1% | -7.1
Cc1cccc(NC(=O)c2sc3nc(C)nc(N4CCOCC4)c3c2C)c1 | x | x | x | x | -22.2
COc1ccc(C(=O)OCCCc2cc3ccccc3c(=O)o2)cc1 | x | 40.7% | x | 59.2% | u
Cc1cc(=O)c2cc(Cl)ccc2[nH]1 | -13.7 | u | -1.7 | x | -63.4*
N/C(=N\OC(=O)CCCc1ccccc1)c1cccnc1 | 40.0* | -6.1% | 21.3* | 19.7% | 27.1
CCc1nn(CC(=O)NCc2ccc(C)cc2)c(=O)c2cc3occc3n12 | x | x | x | x | -11.5
CS(=O)(=O)c1ccc([C@@H](O)[C@@H](CO)NC(=O)C(Cl)Cl)cc1 | x | u | x | 4.65µM* | 58.4
CC(C)(C)c1ccc(C2(C)NC(=O)N(CC(=O)NC3CCS(=O)(=O)C3)C2=O)cc1 (centres undefined) | x | u | x | 25.6% | -14.6
COc1ccc(OC)c2sc(N3CCN(C(=O)c4ccc5ncsc5c4)CC3)nc12 | x | 11.7µM* | x | u | -31.9
CCOC(=O)N1CCN(Cc2cc(Cl)c3cccnc3c2O)CC1 | 28.5 | 2.62µM* | 6.5 | 22.8% | -92.1*
COCCOC(=O)C1=C(C)NC(SCC(=O)NC(C)(C)C)=C(C#N)C1c1ccco1 (centres undefined) | -5.6 | u | -2.0 | x | -32.1
Fc1cccc(-c2cc3nc4c(c(NCc5ccco5)n3n2)CCCC4)c1 | 87.2* | -32.6% | 38.5* | -24.3% | 61.5
SMILES | Shiga toxin inh | Pf growth 48h | CHX counter | Pf growth 96h | HCMV inh
CCN(CC(=O)Nc1c(F)cccc1F)C(=O)C1CCN(S(=O)(=O)c2ccc(C)cc2C)CC1 | x | u | x | u | -10.0
Cc1ccc(N2C(S)=C(C#N)C(=O)NC23CCCCC3)cc1 | 28.8 | -8.8% | 13.0 | 1.8% | -60.1*
COc1ccc(NC(=O)c2ccco2)cc1NC(=O)c1ccc(C)c(C)c1 | x | x | x | x | -3.5
COC(=O)c1ccc(NC(=O)NS(=O)(=O)c2ccc(C)cc2)cc1 | 6.2 | 16.2% | -1.7 | -8.3% | 17.4
COc1cccc(OC)c1C(=O)NC(=S)Nc1ccc2c(c1)OCCO2 | 42.2* | 4.15µM* | 34.1* | u | u
O=C1/C(=C/c2ccco2)Cc2ccccc21 | 78.1* | 44.2% | 54.1* | u | -30.1
